Measurements taken from PubChem BioAssay (NCI).
Several values for one entry are separate records, joined by “and”; a condition that tells them apart may be missing. Equal entries are not always repeated. This is part of a sample that, as a whole, favours compounds with a hit. Of some 83,000 tested, about 20% had one in any assay.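 Method: cells in 96-well plates; compound added at one concentration; 48 h incubation; percent growth measured; values under 10 scored active.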 Activity calls are given as the source filed them.

Key:
Test in all cases: NCI-60 one-dose screen, 48 h (100 = growth as untreated, 0 = no growth, -100 = all killed)
Details in all cases: 10 µM unless noted
SR leukemia = tested on: SR leukemia
RPMI-8226 leukemia = tested on: RPMI-8226 leukemia
OVCAR-8 ovarian = tested on: OVCAR-8 ovarian
OVCAR-5 ovarian = tested on: OVCAR-5 ovarian
OVCAR-4 ovarian = tested on: OVCAR-4 ovarian
SK-OV-3 ovarian = tested on: SK-OV-3 ovarian
IGROV1 ovarian = tested on: IGROV1 ovarian
OVCAR-3 ovarian = tested on: OVCAR-3 ovarian
HS 578T breast = tested on: HS 578T breast
NCI/ADR-RES ovarian = tested on: NCI/ADR-RES ovarian
T-47D breast = tested on: T-47D breast
MDA-MB-435 melanoma = tested on: MDA-MB-435 melanoma
SW-620 colon = tested on: SW-620 colon
MCF7 breast = tested on: MCF7 breast
HCT-116 colon = tested on: HCT-116 colon
HCC-2998 colon = tested on: HCC-2998 colon
KM12 colon = tested on: KM12 colon
BT-549 breast = tested on: BT-549 breast

Row | SMILES | growth (SR leukemia) | growth (RPMI-8226 leukemia) | growth (OVCAR-8 ovarian) | growth (OVCAR-5 ovarian) | growth (OVCAR-4 ovarian) | growth (SK-OV-3 ovarian) | growth (IGROV1 ovarian) | growth (OVCAR-3 ovarian) | growth (HS 578T breast) | growth (NCI/ADR-RES ovarian) | growth (T-47D breast) | growth (MDA-MB-435 melanoma) | growth (SW-620 colon) | growth (MCF7 breast) | growth (HCT-116 colon) | growth (HCC-2998 colon) | growth (KM12 colon) | growth (BT-549 breast)
1 | NC1CCC(C(=O)O)CC1 (stereo unspecified) | 111% (inactive) and 105% (inactive) | 93.2% (inactive) and 75.8% (inactive) | 109% (inactive) and 113% (inactive) | 93.9% (inactive) and 100% (inactive) | 107% (inactive) and 103% (inactive) | 101% (inactive) and 106% (inactive) | 115% (inactive) and 111% (inactive) | 103% (inactive) and 107% (inactive) | 86.4% (inactive) and 94.8% (inactive) | 110% (inactive) and 107% (inactive) | 90.5% (inactive) and 95.8% (inactive) | 106% (inactive) | 93.7% (inactive) and 100% (inactive) | 96% (inactive) and 95.2% (inactive) | 94.9% (inactive) and 99.3% (inactive) | 111% (inactive) and 100% (inactive) | 107% (inactive) and 108% (inactive) | 
2 | Cc1cc(-c2ccc(N=Nc3ccc4c(S(=O)(=O)O)cc(S(=O)(=O)O)c(N)c4c3O)c(C)c2)ccc1N=Nc1ccc2c(S(=O)(=O)O)cc(S(=O)(=O)O)c(N)c2c1O |  |  | 101% (inactive) | 90.2% (inactive) |  | 102% (inactive) | 78.5% (inactive) | 95.5% (inactive) | 119% (inactive) | 103% (inactive) | 93.1% (inactive) | 98.5% (inactive) | 110% (inactive) | 103% (inactive) |  | 117% (inactive) | 94.7% (inactive) | 86.1% (inactive)
3 | Oc1ccc(Cc2ccccc2Cl)c(O)c1 | 95.7% (inactive) | 87.5% (inactive) | 104% (inactive) | 97.3% (inactive) | 93.6% (inactive) | 104% (inactive) | 94.7% (inactive) |  | 94.4% (inactive) | 91.5% (inactive) | 83.9% (inactive) | 107% (inactive) | 97.1% (inactive) | 119% (inactive) |  | 91.3% (inactive) |  | 99.2% (inactive)
4 | CCOC(=O)c1c(C)cc(=O)oc1C | 92% (inactive) | 97.9% (inactive) | 111% (inactive) | 101% (inactive) | 108% (inactive) | 103% (inactive) | 99.2% (inactive) | 121% (inactive) | 118% (inactive) | 104% (inactive) | 102% (inactive) |  | 110% (inactive) | 97.1% (inactive) | 95.4% (inactive) | 103% (inactive) | 110% (inactive) | 97.3% (inactive)
5 | CC(=O)OC(C)C(=O)NCC(C)O (stereo unspecified) | 88% (inactive) |  | 102% (inactive) | 104% (inactive) | 100% (inactive) | 95.3% (inactive) | 114% (inactive) | 107% (inactive) | 86% (inactive) | 106% (inactive) | 96.3% (inactive) | 111% (inactive) | 94.3% (inactive) | 96.9% (inactive) |  | 99.4% (inactive) | 102% (inactive) | 111% (inactive)
6 | CCN(CCNS(C)(=O)=O)c1ccc(N)c(C)c1 | 94.9% (inactive) | 59.9% (inactive) and 110% (inactive) | 78.1% (inactive) and 97.5% (inactive) | 115% (inactive) and 109% (inactive) | 69.6% (inactive) and 102% (inactive) | 98.6% (inactive) and 96% (inactive) | 70.3% (inactive) and 68.9% (inactive) | 25.5% (inactive) and 77.8% (inactive) | 115% (inactive) and 103% (inactive) | 90.2% (inactive) and 96.9% (inactive) | 1.47% (active) and 56.8% (inactive) | 28.9% (inactive) and 76.5% (inactive) | 21.6% (inactive) and -27.2% (active) | 20.6% (inactive) and 72.8% (inactive) |  | 103% (inactive) and 102% (inactive) | 103% (inactive) | 73.8% (inactive) and 102% (inactive)
7 | CN(C)c1ccc(/C=C\C(=O)c2ccccc2)cc1 | 3.11% (active) and 59.4% (inactive) and 24.9% (inactive) | 72.7% (inactive) and 76.8% (inactive) and 69.6% (inactive) | 102% (inactive) and 93.9% (inactive) and 92.6% (inactive) | 106% (inactive) and 110% (inactive) and 99% (inactive) | 105% (inactive) and 109% (inactive) and 104% (inactive) | 92.3% (inactive) and 104% (inactive) | 80.5% (inactive) and 91.3% (inactive) and 80.3% (inactive) | 81.4% (inactive) and 76.2% (inactive) and 78.5% (inactive) | 104% (inactive) and 99.6% (inactive) and 103% (inactive) | 88.2% (inactive) and 85.5% (inactive) and 93.1% (inactive) | 85.2% (inactive) and 89.3% (inactive) | 85.3% (inactive) and 38% (inactive) and 25.1% (inactive) | 64.2% (inactive) and 61.3% (inactive) and 66.4% (inactive) | 50.2% (inactive) and 39.2% (inactive) and 45% (inactive) |  | 97.1% (inactive) and 88.3% (inactive) and 100% (inactive) | 51.5% (inactive) and 50.1% (inactive) and 57.5% (inactive) | 76.5% (inactive) and 77.6% (inactive) and 73.7% (inactive)
8 | CC1=C/C(O)CC(=O)Cc2nc(co2)C(=O)N2CCC=C2C(=O)OC(C(C)C)C(C)/C=C\C(=O)NC/C=C\1 (stereo unspecified) | 17.9% (inactive) | 60.7% (inactive) | 74% (inactive) | 94.8% (inactive) | 78.5% (inactive) | 119% (inactive) | 3.64% (active) | 85% (inactive) | 63.4% (inactive) | 109% (inactive) | 89.4% (inactive) | 81.2% (inactive) | 59.9% (inactive) | 71.8% (inactive) |  | 118% (inactive) | 95.1% (inactive) | 
9 | CC1(C)COC(=S)N1 | 93.8% (inactive) |  | 103% (inactive) | 93.4% (inactive) | 102% (inactive) | 109% (inactive) | 95.8% (inactive) | 110% (inactive) | 106% (inactive) | 106% (inactive) | 99.9% (inactive) | 101% (inactive) | 109% (inactive) | 105% (inactive) | 105% (inactive) | 106% (inactive) | 112% (inactive) | 102% (inactive)
